Vaccinia Venus = qHTS for Stage-Specific Inhibitors of Vaccinia Orthopoxvirus: Venus Reporter Primary qHTS. Vaccinia virus Venus reporter expression, fluorescence. Potency, µM (top dose mostly 36.5 µM), for inactives: at the highest dose activity change, negative = inhibition, actives largely listed as inhibitors. 0.46% of 330,000 active; calls by dose curve; tested in A549 cells; also: % is scaled to controls: 0 for no effect and ±100 for the full control effect; nearly all actives have a fitted effect of over 30% in size
SARS PLpro yeast = qHTS of Yeast-based Assay for SARS-CoV PLP; Potency, µM (doses to about 32.9 µM), for the others: at the highest dose activity, positive = growth rescue, hits mostly activators; S. cerevisiae expressing SARS-CoV PLpro, growth rescue; 0.19% of 330,000 active; calls by dose curve; also: 0% is about no effect; nearly all actives have a fitted effect of over 55% in size
AmpC no deterg = qHTS Inhibitors of AmpC Beta-Lactamase (assay without detergent). P00811. AmpC nitrocefin hydrolysis, absorbance 480 nm, 0.0001% Triton. Potency, µM (highest dose often 57.1 µM), for inactives: at the top dose activity change, negative = inhibition, actives largely listed as inhibitors. 0.52% of 330,000 active;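 also: plate controls were no compound for no effect and no enzyme for full effect; nearly all actives have a fitted effect of over 20% in size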
Target sequence (P00811 whole entry, looked up): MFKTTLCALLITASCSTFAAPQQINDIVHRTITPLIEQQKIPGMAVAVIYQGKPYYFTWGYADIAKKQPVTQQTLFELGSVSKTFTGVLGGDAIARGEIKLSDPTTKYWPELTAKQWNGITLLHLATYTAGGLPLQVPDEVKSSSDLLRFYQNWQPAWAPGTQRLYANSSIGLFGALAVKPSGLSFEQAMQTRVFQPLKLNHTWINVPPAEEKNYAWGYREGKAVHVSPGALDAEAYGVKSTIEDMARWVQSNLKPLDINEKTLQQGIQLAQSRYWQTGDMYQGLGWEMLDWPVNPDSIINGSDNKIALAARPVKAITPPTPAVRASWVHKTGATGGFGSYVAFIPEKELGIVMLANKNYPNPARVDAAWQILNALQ
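20 mM phosphate pH 7.0 + 0.01% (detergent screen) or 0.0001% Triton X-100; 5.3 nM AmpC reagent; cpd preinc 15 min RT; nitrocefin (800 uM stock) to start; A480 q20 s × 4 min; Activity was normalised to no-enzyme and no-compound control wells.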
AmpC inh detg = qHTS Inhibitors of AmpC Beta-Lactamase (assay with detergent); P00811; AmpC hydrolysis of nitrocefin, absorbance 480 nm, 0.01% Triton; Potency, µM (doses to about 114 µM), inactives show at the highest dose activity change, negative = inhibition, hits mostly inhibitors; 0.041% of 370,000 active; AID 485294, 2010;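 also: 0% = no-compound wells and -100% = no-enzyme wells; nearly all actives have a fitted effect of over 25% in size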
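20 mM phosphate pH 7.0 + 0.01% (detergent screen) or 0.0001% Triton X-100; 5.3 nM AmpC reagent; cpd preinc 15 min RT; nitrocefin (800 uM stock) to start; A480 q20 s × 4 min; Activity was normalised to no-enzyme and no-compound control wells.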
VACV mCherry inh = qHTS for Stage-Specific Inhibitors of Vaccinia Orthopoxvirus: mCherry Reporter Primary qHTS; Vaccinia virus mCherry reporter infection, fluorescence; Potency, µM (top dose mostly 36.5 µM), for inactives: at the top dose activity change, negative = inhibition, usual class: inhibitors; 0.63% of 310,000 active; calls by dose curve; tested in A549 cells; also: % is scaled to controls: 0 for no effect and ±100 for the full control effect; nearly all actives have a fitted effect of over 35% in size
An asterisk follows results filed as active; i = inactive; u = inconclusive; x = no result given; [ ] = another dose, or the depositor's remark. The list is not random: actives were taken first. Their share in the collection is about 1.3%. Unless noted, calls follow the shape of the dose curve; as a rule, active = well fitted curve in the direction sought with a large enough effect; inconclusive = small, poorly fitted or top-dose-only effect, or another doubt; inactive = no such curve, though single readings can be large; an effect the other way counts as inactive or inconclusive. Potency is read from the fitted curve at half-maximal effect.

SMILES	Vaccinia Venus	SARS PLpro yeast	AmpC no deterg	AmpC inh detg	VACV mCherry inh
O=[N+]([O-])c1cc(Cl)cc2c1nc(NCCO)c1ccccc12	u	-9%	108%	u	0.89µM*
CCc1c(C)nc2c(-c3ccccc3)c(C)[nH]n2c1=O	-21%	-3%	-17%	-13%	u
Cc1ccc(/C=N/NC(=O)Cc2ccc(Cl)cc2)c(O)c1	u	-2%	-33%	-8%	22µM*
CCN1CCN(Cc2ccc(NC(=O)c3ccc(C)c(/C=C/c4cnc(Nc5cc(N6CCNCC6)nc(C)n5)cn4)c3)cc2C(F)(F)F)CC1	8.9µM*	-3%	118%	0%	u
CCc1cc(C(=O)NCCN2Cc3ccccc3OC(c3ccsc3)C2)n(C)n1 (configuration not stated)	-21%	x	x	x	-12%
C=CC[C@H](CC(=O)N(CCO)Cc1ccccc1)C(=O)NC[C@H](OC(=O)[C@@H](CC=C)Cc1ccc(F)cc1)c1ccccc1	11µM*	-38%	191%	x	u
COC(=O)c1c(OCc2cccnc2)cc(=O)n2c1CCN(C(=O)c1ccc(OC)c(F)c1)CC2	-11%	x	x	x	i
CC(=Nc1ccccc1O)c1sc2ccccc2c1O	x	-3%	7.1µM*	-5%	x
Cc1c(C(=O)N2CCCC(c3ccccc3)C2)sc2ncnc(NCCc3ccccn3)c12 (configuration not stated)	2%	x	x	x	-14%
Cc1c(C(=O)N2CC3CCC2C3)sc2ncnc(NCc3ccco3)c12 (configuration not stated)	-17%	x	x	x	-2%
Cc1ccc(F)cc1CNC(=O)c1sc2ncnc(NCC3CCCO3)c2c1C (configuration not stated)	-18%	x	x	x	i
O=C(Nc1ccc(S(=O)(=O)N2CCOCC2)cc1)c1ccc([N+](=O)[O-])o1	18µM*	-2%	-5%	3%	u
O=C(NNc1ccccc1[N+](=O)[O-])Nc1ccc(Cl)c(Cl)c1	-17%	-19%	25µM*	-15%	i
Cc1ccc(/C=C(\NC(=O)c2ccc(C)cc2)c2nc(=S)[nH][nH]2)cc1	x	-18%	-27%	-1%	x
CCCC(=O)N1CCN(c2ccc(NC(=O)c3cc4ccccc4o3)cc2Cl)CC1	10µM*	-4%	78%	u	x
CN(C)S(=O)(=O)c1cccc(NC(=O)c2cc(-c3cccs3)nc3ccccc23)c1	-10%	12%	-28%	u	i
Cc1cccc(C)c1-n1c(C)cc(/C=N/NC(N)=S)c1C	u	10µM*	-21%	-10%	-17%
COc1ccc(OC)c(CN2CCCC(n3cc(C(=O)N4CCCCC4)nn3)C2)c1 (configuration not stated)	-15%	x	x	x	-10%
COc1ccccc1-c1cc2c(c(OC)c1)OCCN(C(=O)Cn1nc(-c3ccccc3)c3ccccc3c1=O)C2	-5%	x	x	x	i
CC(C)(C)OC(=O)N[C@@H](Cc1ccccc1)c1nnc(S(=O)(=O)Cc2ccccc2)o1	x	-42%	u	18µM*	x
Cc1ccc(-n2nc3c(N4CCC(C(=O)NCc5ccccc5C)CC4)nnc(C)c3c2C)cc1	x	-1%	167%	3%	x
Cc1ccc(NC(=O)c2ccc(NC(=O)c3ccccc3)cc2)cc1C	10µM*	-5%	-22%	3%	u
Cc1cc(C(=O)NCC2CCC3(CCN(Cc4ccc(-c5ccccc5)cc4)CC3)O2)n(C)n1 (configuration not stated)	-15%	x	x	x	-20%
CC[N+](C)(C)c1ccc(/C=C/c2ccc3ccccc3n2)cc1	148%	x	x	x	121%
C#CCN(C[C@@H]1[C@@H](OC(=O)NCc2ccco2)[C@@H](OC(=O)NCc2ccco2)Cn2c(=O)n(CCCCCC)c(=O)n21)S(=O)(=O)c1ccc(C)cc1	-25%	x	x	x	-19%
SMILES	Vaccinia Venus	SARS PLpro yeast	AmpC no deterg	AmpC inh detg	VACV mCherry inh
COc1ccccc1-c1ccnc(-n2ncc(C(=O)NC3CCCN(Cc4ccccc4)C3)c2C)n1 (configuration not stated)	3%	x	x	x	-16%
COC(=O)CSc1cccc2c1C(=O)CC2c1ccccc1 (configuration not stated)	5%	-3%	-9%	-1%	i
COc1ccccc1NC(=O)Nc1nc(CC(=O)N2CCN(c3ccccc3)CC2)cs1	-28%	3%	20%	-13%	1µM*
CCC1CN(CCNC(=O)c2cc3ccccc3oc2=O)Cc2cc(OC)ccc2O1 (configuration not stated)	-2%	x	x	x	-6%
CC12CCC3C(CCC4(O)CC(O)CCC34C=O)C1(O)CCC2C1=CC(=O)OC1 (configuration not stated)	1µM*	x	x	x	u
CS(=O)(=O)N(CC(N)=O)c1ccc(F)c(Cl)c1	6%	4%	0.32µM*	2%	-13%
C[n+]1ccc(C(c2c[nH]c3ccccc23)c2cc[n+](C)c3ccccc23)c2ccccc21	i	x	x	x	231%
Cc1ccc2cc(CNC(C)CO)c(N3CCC(O)CC3)nc2c1 (configuration not stated)	25%	x	x	x	6%
CC(Sc1ccccc1)C(=O)Nc1ccccc1C(=O)N1CCOCC1 (configuration not stated)	-7%	0%	0.28µM*	5%	x
CCC(=O)N1CCN(c2ccc(NC(=O)c3cc4ccccc4o3)cc2Cl)CC1	11µM*	-19%	83%	3%	u
CN(C)CCNC(=O)c1sc2cccc(F)c2c1Cl	-12%	-1%	-11%	-3%	-17%
COc1ccc2nc3oc(C(=O)Nc4cccc(C(F)(F)F)c4)cc3cc2c1	-15%	x	x	2%	-15%
O=S(=O)(c1ccc(F)cc1)N1CCC(N2CCCC2)CC1	-15%	4%	-18%	u	-3%
O=[N+]([O-])c1ccc(N2CCOCC2)cc1O	-25%	1%	-3%	11%	-19%
O=C(NCc1ccccc1)C1CCN(S(=O)(=O)c2cccc3cccnc23)CC1	-8%	-1%	-6%	u	i
Cn1cc(CN2CCC(C3(c4ccccn4)NC(=O)N(CC4CCCO4)C3=O)CC2)c2ccccc21 (configuration not stated)	-15%	x	x	x	i
COc1cccc(C(=O)Nc2c(C(N)=O)oc3ccccc23)c1	-17%	-9%	7.1µM*	u	-15%
CC(C)CNS(=O)(=O)c1ccc(CCC(=O)N2CCOCC2)cc1	-5%	2%	0.22µM*	4%	-14%

Screens deposited in PubChem BioAssay by National Center for Advancing Translational Sciences (NCATS).
